The supplement of paper PMC6522484
± gives the standard deviation of the averaged measurements.

What was measured:
[1] = test system: DLD1; assay: cell viability (CellTiter-Glo) relative to plate median (fraction of plate median); higher = more viable cells; settings: 5 µM; treatment time 24 h; reporter: 7TFP
How it was run: (§1)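 Luminescence, normalised well by well to the plate median, is tabulated as a mean of independent replicates. There were two replicates, run on colorectal cancer lines stably transduced with lentiviral TCF/Wnt firefly luciferase reporters and dosed with library compounds at a final 5 µM for 24 h. Readouts were firefly luciferase or CellTiterGlo on parallel plates.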

[2] = test system: HCT116; assay: as above; settings: 5 µM; treatment time 24 h; reporter: TCF4/Wnt
How it was run: as §1

[3] = test system: SW480; assay: as above; settings: 5 µM; treatment time 24 h; reporter: 7TFP
How it was run: as §1

[4] = test system: DLD1; assay: TCF/Wnt firefly luciferase reporter signal relative to plate median (fraction of plate median); higher = higher Wnt reporter signal; settings: 5 µM; treatment time 24 h; reporter: 7TFP
How it was run: as §1

[5] = test system: SW480; assay: as above; settings: 5 µM; treatment time 24 h; reporter: 7TFP
How it was run: as §1

CC(=O)Oc1ccc2c(c1C(C)C)CCC1C(C)(C)CCC[C@]21C (stereo not given in full)
cell viability [1]: 1.18 ± 0.22 | cell viability [2]: 1.15 ± 0.071 | cell viability [3]: 1.05 ± 0.05 | TCF/Wnt firefly luciferase reporter signal [4]: 0.98 ± 0.11 | TCF/Wnt firefly luciferase reporter signal [5]: 0.962 ± 0.047

CNCc1ccccc1
cell viability [1]: 1.03 ± 0.014 | cell viability [2]: 1.125 ± 0.0071 | cell viability [3]: 1.03 ± 0.021 | TCF/Wnt firefly luciferase reporter signal [4]: 1.03 ± 0.067 | TCF/Wnt firefly luciferase reporter signal [5]: 1.045 ± 0.0071

CN(C)C(=N)NC(=N)N
cell viability [1]: 0.966 ± 0.076 | cell viability [2]: 1.003 ± 0.0099 | cell viability [3]: 1.01 ± 0.025 | TCF/Wnt firefly luciferase reporter signal [4]: 1.03 ± 0.13 | TCF/Wnt firefly luciferase reporter signal [5]: 1 ± 0.054

CN1CCN(CC/C=C2/c3ccccc3Sc3ccc(S(=O)(=O)N(C)C)cc32)CC1
cell viability [1]: 1.07 ± 0.078 | cell viability [2]: 1.16 ± 0.042 | cell viability [3]: 1.07 ± 0.064 | TCF/Wnt firefly luciferase reporter signal [4]: 1.11 ± 0.078 | TCF/Wnt firefly luciferase reporter signal [5]: 0.983 ± 0.17

CC(=O)OC(C)C[N+](C)(C)C (stereo not given)
cell viability [1]: 0.968 ± 0.1 | cell viability [2]: 1.03 ± 0.08 | cell viability [3]: 0.997 ± 0.019 | TCF/Wnt firefly luciferase reporter signal [4]: 1.01 ± 0.071 | TCF/Wnt firefly luciferase reporter signal [5]: 1.01 ± 0.021

Cn1nnnc1SCC1=C(C(=O)O)N2C(=O)[C@@H](NC(=O)[C@H](O)c3ccccc3)[C@H]2SC1
cell viability [1]: 1.05 ± 0.064 | cell viability [2]: 0.949 ± 0.03 | cell viability [3]: 1.01 ± 0.037 | TCF/Wnt firefly luciferase reporter signal [4]: 0.878 ± 0.03 | TCF/Wnt firefly luciferase reporter signal [5]: 0.989 ± 0.072

C[C@H]1COc2c(N3CCN(C)CC3)c(F)cc3c(=O)c(C(=O)O)cn1c23
cell viability [1]: 0.891 ± 0.025 | cell viability [2]: 0.966 ± 0.04 | cell viability [3]: 0.984 ± 0.023 | TCF/Wnt firefly luciferase reporter signal [4]: 0.996 ± 0.049 | TCF/Wnt firefly luciferase reporter signal [5]: 1.04 ± 0.093

C=C1C(=O)O[C@@H]2C[C@@]3(C)CCC[C@H](C)C3=C[C@H]12
cell viability [1]: 1.01 ± 0.02 | cell viability [2]: 0.875 ± 0.027 | cell viability [3]: 0.96 ± 0.0057 | TCF/Wnt firefly luciferase reporter signal [4]: 0.985 ± 0.0057 | TCF/Wnt firefly luciferase reporter signal [5]: 1.03 ± 0.067

CC(=O)Oc1ccc(-c2cc(=O)c3c(OC(C)=O)cc(OC(C)=O)cc3o2)cc1
cell viability [1]: 0.993 ± 0.038 | cell viability [2]: 0.934 ± 0.093 | cell viability [3]: 0.9365 ± 0.005 | TCF/Wnt firefly luciferase reporter signal [4]: 1.01 ± 0.021 | TCF/Wnt firefly luciferase reporter signal [5]: 0.926 ± 0.011

CN1CCCN=C1/C=C/c1cccs1
cell viability [1]: 0.984 ± 0.022 | cell viability [2]: 0.903 ± 0.093 | cell viability [3]: 1.05 | TCF/Wnt firefly luciferase reporter signal [4]: 1.135 ± 0.0071 | TCF/Wnt firefly luciferase reporter signal [5]: 0.994 ± 0.037

O=c1[nH]cnc2nc[nH]c12
cell viability [1]: 0.987 ± 0.061 | cell viability [2]: 1.04 | cell viability [3]: 0.913 ± 0.044 | TCF/Wnt firefly luciferase reporter signal [4]: 0.969 ± 0.043 | TCF/Wnt firefly luciferase reporter signal [5]: 1

CN(C)c1ccc2nc3ccc(=[N+](C)C)cc-3sc2c1
cell viability [1]: 1 ± 0.052 | cell viability [2]: 0.878 ± 0.021 | cell viability [3]: 1.16 ± 0.071 | TCF/Wnt firefly luciferase reporter signal [4]: 1.06 ± 0.078 | TCF/Wnt firefly luciferase reporter signal [5]: 1.11 ± 0.021

CNS(=O)(=O)c1ccc(NC(=O)c2ccccc2C(=O)O)cc1
cell viability [1]: 1.03 ± 0.098 | cell viability [2]: 1.04 ± 0.042 | cell viability [3]: 1.04 ± 0.072 | TCF/Wnt firefly luciferase reporter signal [4]: 0.967 ± 0.013 | TCF/Wnt firefly luciferase reporter signal [5]: 1.085 ± 0.0071

CC(=O)O[C@H]1C[C@@H](OC(C)=O)C(C)(C)[C@@H]2C[C@@H](OC(C)=O)[C@@]3(C)C4=CC(=O)O[C@@H](c5ccoc5)[C@]4(C)CC[C@@H]3[C@@]12C
cell viability [1]: 1.01 ± 0.018 | cell viability [2]: 1.15 ± 0.092 | cell viability [3]: 1.05 ± 0.057 | TCF/Wnt firefly luciferase reporter signal [4]: 0.976 ± 0.011 | TCF/Wnt firefly luciferase reporter signal [5]: 0.997 ± 0.033

CC(N)CCCC(C)(C)O (stereo not given)
cell viability [1]: 1.01 ± 0.092 | cell viability [2]: 0.955 ± 0.078 | cell viability [3]: 0.933 ± 0.022 | TCF/Wnt firefly luciferase reporter signal [4]: 1.03 ± 0.021 | TCF/Wnt firefly luciferase reporter signal [5]: 1.04 ± 0.035

NC(=O)c1cccc(N)c1
cell viability [1]: 0.983 ± 0.039 | cell viability [2]: 1.01 ± 0.062 | cell viability [3]: 0.9685 ± 0.0035 | TCF/Wnt firefly luciferase reporter signal [4]: 0.959 ± 0.13 | TCF/Wnt firefly luciferase reporter signal [5]: 0.853 ± 0.09

Nc1nc(F)nc2c1ncn2[C@@H]1O[C@H](COP(=O)(O)O)[C@@H](O)[C@@H]1O
cell viability [1]: 0.987 ± 0.061 | cell viability [2]: 0.942 ± 0.019 | cell viability [3]: 0.972 ± 0.054 | TCF/Wnt firefly luciferase reporter signal [4]: 0.926 ± 0.018 | TCF/Wnt firefly luciferase reporter signal [5]: 1.04 ± 0.021

NC(=O)c1cccnc1
cell viability [1]: 1.02 ± 0.021 | cell viability [2]: 1.01 ± 0.025 | cell viability [3]: 0.982 ± 0.021 | TCF/Wnt firefly luciferase reporter signal [4]: 1.16 ± 0.057 | TCF/Wnt firefly luciferase reporter signal [5]: 1.15 ± 0.11

CCC1(c2ccccc2)C(=O)NCNC1=O
cell viability [1]: 1.02 ± 0.029 | cell viability [2]: 0.994 ± 0.15 | cell viability [3]: 1 ± 0.025 | TCF/Wnt firefly luciferase reporter signal [4]: 0.978 ± 0.1 | TCF/Wnt firefly luciferase reporter signal [5]: 1.06 ± 0.028

N=C(N)NC(=O)c1nc(Cl)c(N)nc1N
cell viability [1]: 0.963 ± 0.067 | cell viability [2]: 0.988 ± 0.046 | cell viability [3]: 1.01 ± 0.057 | TCF/Wnt firefly luciferase reporter signal [4]: 0.937 ± 0.024 | TCF/Wnt firefly luciferase reporter signal [5]: 1 ± 0.084

C=C1C2CCC3(C)C(c4ccoc4)OC(=O)CC13OC1CC(=O)C(C)(C)C(CC(=O)OC)C12C (stereo not given)
cell viability [1]: 0.97 ± 0.012 | cell viability [2]: 0.934 ± 0.0099 | cell viability [3]: 0.925 ± 0.044 | TCF/Wnt firefly luciferase reporter signal [4]: 1.04 ± 0.12 | TCF/Wnt firefly luciferase reporter signal [5]: 1.09 ± 0.13

CN1CCN(CCCN2c3ccccc3Sc3ccc(C(F)(F)F)cc32)CC1
cell viability [1]: 0.999 ± 0.0014 | cell viability [2]: 1.08 ± 0.13 | cell viability [3]: 1.09 ± 0.028 | TCF/Wnt firefly luciferase reporter signal [4]: 1.21 ± 0.17 | TCF/Wnt firefly luciferase reporter signal [5]: 1.05 ± 0.14

CCCCCCCCCc1ccc(OCCOCCOCCOCCOCCOCCOCCOCCOCCO)cc1
cell viability [1]: 0.985 ± 0.064 | cell viability [2]: 0.947 ± 0.036 | cell viability [3]: 0.998 ± 0.032 | TCF/Wnt firefly luciferase reporter signal [4]: 1 ± 0.18 | TCF/Wnt firefly luciferase reporter signal [5]: 0.904 ± 0.088

O=C(NCO)c1cccnc1
cell viability [1]: 0.952 ± 0.027 | cell viability [2]: 0.921 ± 0.022 | cell viability [3]: 1.04 ± 0.028 | TCF/Wnt firefly luciferase reporter signal [4]: 1.02 ± 0.13 | TCF/Wnt firefly luciferase reporter signal [5]: 0.959 ± 0.013

CC(C)[C@H]1CC[C@H](C(=O)N[C@H](Cc2ccccc2)C(=O)O)CC1
cell viability [1]: 0.905 ± 0.0028 | cell viability [2]: 0.972 ± 0.0014 | cell viability [3]: 0.973 ± 0.067 | TCF/Wnt firefly luciferase reporter signal [4]: 1.03 ± 0.014 | TCF/Wnt firefly luciferase reporter signal [5]: 0.983 ± 0.014

CN(C)CCCO[C@@H]1[C@H]2OC(C)(C)O[C@H]2O[C@@H]1[C@H](O)CO
cell viability [1]: 1.04 ± 0.06 | cell viability [2]: 0.9935 ± 0.0064 | cell viability [3]: 0.96 ± 0.038 | TCF/Wnt firefly luciferase reporter signal [4]: 0.998 ± 0.14 | TCF/Wnt firefly luciferase reporter signal [5]: 0.972 ± 0.029

CCc1cccc2c3c([nH]c12)C(CC)(CC(=O)O)OCC3 (stereo not given)
cell viability [1]: 0.949 ± 0.073 | cell viability [2]: 0.957 ± 0.089 | cell viability [3]: 0.921 ± 0.025 | TCF/Wnt firefly luciferase reporter signal [4]: 1.04 ± 0.021 | TCF/Wnt firefly luciferase reporter signal [5]: 1.08 ± 0.035

CC(C(=O)O)c1ccc(C(=O)c2cccs2)cc1 (stereo not given)
cell viability [1]: 1.01 ± 0.021 | cell viability [2]: 1.025 ± 0.0071 | cell viability [3]: 1.02 ± 0.014 | TCF/Wnt firefly luciferase reporter signal [4]: 0.996 ± 0.021 | TCF/Wnt firefly luciferase reporter signal [5]: 0.999 ± 0.072

COc1c(OC)c2occc2c2oc(=O)ccc12
cell viability [1]: 1.004 ± 0.0085 | cell viability [2]: 0.829 ± 0.16 | cell viability [3]: 1.02 ± 0.077 | TCF/Wnt firefly luciferase reporter signal [4]: 0.802 ± 0.21 | TCF/Wnt firefly luciferase reporter signal [5]: 0.948 ± 0.011

C=CC(N)CCC(=O)O (stereo not given)
cell viability [1]: 1.06 ± 0.021 | cell viability [2]: 0.934 ± 0.086 | cell viability [3]: 1.06 | TCF/Wnt firefly luciferase reporter signal [4]: 0.952 ± 0.21 | TCF/Wnt firefly luciferase reporter signal [5]: 1.06 ± 0.092
